# An excerpt weighted towards active compounds, which were near 19% of everything screened.
# HT1080 IDH1KD tx: kills HT-1080 cells with IDH1 knockdown | HT-1080 IDH1 knockdown viability, ATP luminescence, 48 h | Potency, µM (series often up to 46.1 µM), for the others: top-dose activity, negative = toxicity, usual class: cytotoxic | hit rate 2% among 360,000;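 further: potency means the concentration at half of the fitted maximal effect; 0% = DMSO wells and -100% = cell-free medium wells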
#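 IDH1KD HT-1080 cells, 750/well, RPMI + 5% FBS; compound pinned after 2 h settling; 48 h, 37 °C; CellTiter-Glo luminescence; % activity normalised to DMSO and no-cell wells; curves fitted, classed by r2 and efficacy.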
# IL1B secr inh: inflammasome signaling inhibition, IL-1 beta readout. THP-1 LPS/ATP IL-1B secretion, AlphaLISA, 16 h; stronger effect = lower value. activity change, % at 57.5 µM. hit rate 4.7% among 360,000; in the data active means activity change below about -50%; inconclusive means mostly about -30% to -49%
#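 Secreted IL-1B measured by AlphaLISA bead assay after 16 h compound exposure of THP-1 cells; compounds (final up to 57.5 uM) added 1 h before LPS (250 ng/mL) and ATP (1.25 mM) stimulation; lower signal means less secretion.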
# HT1080NT lethal: kills 2HG-producing HT-1080-NT fibrosarcoma cells; HT-1080-NT fibrosarcoma viability, CellTiter-Glo ATP luminescence, 48 h; Potency, µM (top dose mostly 46.1 µM), for the others: at the highest dose activity, negative = less viability, most hits filed as cytotoxic; hit rate 1.6% among 360,000; AID 686970;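 further: NT is the 2HG producing partner of a matched IDH1 knockdown line; potency means the concentration at half of the fitted maximal effect; 0% = DMSO-treated cells and -100% = media-only wells without cells; nearly all actives have a fitted effect of over 55% in size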
#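 Toxicity toward the 2HG-producing NT line was scored as %Activity, normalised to DMSO and no-cell wells, from CellTiter-Glo luminescence after 48 hours' treatment.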
# DT40 TDP1 no CPT: qHTS for Inhibitors of human tyrosyl-DNA phosphodiesterase 1 (TDP1): qHTS in cells in absence of CPT; DT40 Tdp1-/- hTDP1 cells, no CPT, ATP luminescence, 48 h; AID 686978, 2013; Potency, µM (doses to about 46.2 µM), without a hit: top-dose activity change, negative = growth inhibition, usual class: inhibitors; hit rate 15% among 420,000; further: potency means the concentration at half of the fitted maximal effect; nearly all actives have a fitted effect of over 55% in size
#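 Chicken DT40 Tdp1-/- cells stably complemented with human TDP1 were seeded at 400 cells/well with DMSO in place of 20 nM camptothecin. After compound pinning, cells grew at least 48 hr at 37 °C; viability read by CellTiter-Glo luminescence.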
# TDP1 cell CPT: growth inhibition of DT40 Tdp1-/-;hTDP1 cells with camptothecin (screen for TDP1 inhibitors) | chicken DT40 Tdp1-/-;hTDP1 cells + 20 nM CPT, ATP luminescence, 48 h | Potency, µM (titrated, usually from 46.2 µM), for inactives: top-dose activity change, negative = growth inhibition, usual class: inhibitors | hit rate 12% among 420,000 | AID 686979; further: potency means the concentration at half of the fitted maximal effect; nearly all actives have a fitted effect of over 55% in size
#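 Chicken DT40 Tdp1-/- cells stably complemented with human TDP1 were seeded at 400 cells/well in medium containing 20 nM camptothecin, exposed to pin-transferred compounds, and grown at 37 °C for at least 48 hr. Viability was read as ATP luminescence.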
# An asterisk follows results filed as active; ? = inconclusive; nt = no result shown. Unless noted, the call rests on the fitted dose curve; in most records, active means well fitted curve in the direction sought with a large enough effect; inconclusive means small, poorly fitted or top-dose-only effect, or another doubt; inactive means no such curve, though single readings can be large; an effect the other way counts as inactive or inconclusive. Unless noted, on the % scale 0 is the no-effect control and ±100 the full control effect.
SMILES,HT1080 IDH1KD tx,IL1B secr inh,HT1080NT lethal,DT40 TDP1 no CPT,TDP1 cell CPT
CCc1ccccc1NC(=O)CSc1nnc(CNC(=O)c2ccco2)n1C,11%,18,-4%,10%,12%
Cc1ccc(Nc2nnc(SCC(=O)c3c(N)n(C4CC4)c(=O)[nH]c3=O)s2)cc1C,?,-5,-20%,?,21µM*
CCOC(=O)C1CCN(C(=O)C(C)N(c2ccc(Oc3ccccc3)cc2)S(C)(=O)=O)CC1 (stereo not drawn),-15%,12,-19%,9.2µM*,12µM*
Cc1nnc(NC(=O)CSc2nnc(CC(=O)Nc3ccccc3F)n2C)s1,6%,24,3%,10%,3%
O=c1cc2nc(-c3ccccc3F)nc(SCc3ccc(Br)cc3)n2[nH]1,nt,nt,nt,12µM*,18µM*
CC(=O)c1c(C)[nH]c(C(=O)Nc2ccc(Cl)c(S(=O)(=O)N(C)C)c2)c1C,12%,18,10%,?,?
CC1CCN(S(=O)(=O)c2ccc3c(c2)N(CC(=O)NC(C)(C)C)C(=O)CS3)CC1,nt,nt,nt,-19%,-20%
COc1ccc(-c2nn(CC(=O)Nc3ccc(Cl)c(Cl)c3)c(=O)c3ccccc23)cc1,-2%,-18,4%,-19%,-12%
CC1=C(C(=O)OC2CCCC2)C(c2ccccc2C(F)(F)F)CC(=O)N1 (stereo not drawn),nt,nt,nt,15µM*,18µM*
CCCc1nc(SCC(=O)NNC(=O)C2CCCCC2)c2ccccc2n1,-7%,-5,0%,-11%,-1%
O=C1NC(=O)/C(=C/c2ccccn2)S1,-2%,9,1%,-19%,2%
